Experimental data published in PubChem BioAssay.

The compounds below were run against Streptavidin (Streptomyces avidinii) (UniProt P22629) (assay: compounds binding control protein streptavidin – biophysical, small-molecule microarray, 635/667 nm fluorescence, artefact control for SMM compound annotation, primary screen (AID 1147;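 further: signal reflects streptavidin binding to arrayed compounds as a control protein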)). Conditions: higher = more signal.
Streptavidin (Streptomyces avidinii), sequence (P22629 whole entry, looked up): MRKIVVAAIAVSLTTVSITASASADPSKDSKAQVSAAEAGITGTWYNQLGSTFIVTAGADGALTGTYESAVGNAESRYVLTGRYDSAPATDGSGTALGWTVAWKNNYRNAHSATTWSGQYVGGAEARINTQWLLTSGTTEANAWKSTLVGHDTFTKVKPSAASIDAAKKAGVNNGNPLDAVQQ

SMILES	composite z-score
[N-]=[N+]=Nc1ccccc1C[C@@]1(C(=O)NCC(O)CO)N=C(c2ccc(OCCCO)cc2)O[C@@H]1c1ccccc1 (stereo not given in full)	1.45
C=C(CCCC)/C(=C/C[C@H](OC(=O)c1ccncc1)c1cccc(OCCO)c1)c1cnc2ccccc2c1	0.905
COCCOC(=O)N1C(=O)[C@@]2(c3cc(C#Cc4ccc(OC)cc4)ccc31)[C@H](c1ccc(OCCO)cc1)N1[C@H](c3ccccc3)[C@H](c3ccccc3)OC(=O)[C@H]1[C@@H]2C(=O)NC[C@H](O)c1ccccc1	0.769
CCOC(=O)C1=CC[C@@H](c2ccc(OC)cc2)N(S(=O)(=O)c2ccc(C)cc2)[C@H]1c1ccc(C)cc1	0.778
COCCOC(=O)N1C(=O)[C@@]2(c3cc(C#CCCO)ccc31)[C@H](c1ccc(OCCO)cc1)N1[C@H](c3ccccc3)[C@H](c3ccccc3)OC(=O)[C@H]1[C@@H]2C(=O)N1CCCCCCC1	1.79
COC(=O)[C@@]1(Cc2ccc(F)cc2)[C@H]2c3cc(C(=O)N4CCCC4)n(Cc4cc(F)cc5c4OCOC5)c3C[C@H]2CN1C(=O)c1ccccc1	1.57
C=C(CCCC)/C(=C/C[C@H](OC(=O)c1ccncc1)c1ccc(OCCO)cc1)c1cnc2ccccc2c1	1.83
C=CCOC(=O)[C@@H]1[C@H]2C(=O)O[C@H](c3ccccc3)[C@H](c3ccccc3)N2[C@H](c2ccc(OCCOC(=O)[C@H]3C[C@H]4C(=O)N5CCC[C@H]5C(=O)N4[C@H]3c3cccc(OCCO)c3)cc2)[C@@]12C(=O)Nc1ccc(I)cc12	0.502
COc1ccc([Si](C)(C)[C@H]2[C@H](CC(=O)N3Cc4ccccc4C[C@H]3CO)O[C@@]3(C(=O)N(C)c4c(Br)cc(C)cc43)[C@@H]2C)cc1	0.298
CCCC[C@H]1OB(O)C[C@H]2C1=C(COc1ccccc1)C[C@H]1C(=O)C=CC(=O)[C@H]12	0.0073
COCCOC(=O)N1C(=O)[C@@]2(c3cc(C#CCC(C(=O)OC)C(=O)OC)ccc31)[C@H](C(=O)Nc1nc3ccccc3s1)[C@H]1C(=O)O[C@H](c3ccccc3)[C@H](c3ccccc3)N1[C@@H]2c1ccc(O)cc1	1.27
COC(=O)[C@@]1(Cc2ccc(OC)cc2)[C@H]2c3cc(C(=O)N4CCCC4)n(Cc4ccc(Cl)c(C(F)(F)F)c4)c3C[C@H]2CN1C(=O)c1ccccc1	1.59
Cc1ccc(F)cc1S(=O)(=O)N[C@H]1CCN(Cc2ccc(OC(C)C)cc2)C1	-0.48
COCCOC(=O)N1C(=O)[C@@]2(c3cc(C#CCNC(N)=O)ccc31)[C@H](C(=O)Nc1nc3ccccc3s1)[C@H]1C(=O)O[C@H](c3ccccc3)[C@H](c3ccccc3)N1[C@@H]2c1ccccc1OCCO	0.158
CCCCC(O)C1C=CC2C(=O)N(c3ccccc3)C(=O)C2N1Nc1ccc([N+](=O)[O-])cc1 (stereo not given)	0.736
CCCN1C(=O)[C@@]2(c3ccc([N+](=O)[O-])cc3)CC(=O)N(CC34CC5CC(CC(C5)C3)C4)[C@@H]2c2ccc(CO)cc21	-0.192
O=C1C=C(c2ccccc2)C(=O)C2=C1CC([C@H]1Oc3ccccc3S(=O)(=O)N3CCC[C@@H]13)=CC2	0.429
O=C1[C@H]2C=C(I)[C@H](C[C@@H]2OCCCCCCO)[C@@]12CO2	-0.324

SMILES	composite z-score
N#Cc1ccc(-c2cccc(=O)o2)cc1	0.427
N#Cc1ccc(NN2C(C(O)C3CC=CCC3)C=CC3C(=O)N(c4ccccc4)C(=O)C32)cc1 (stereo not given)	0.126
COC(=O)C(CC#Cc1ccc2c(c1)[C@]1(C(=O)N2)[C@H](c2ccc(OCCO)cc2)N2[C@H](c3ccccc3)[C@H](c3ccccc3)OC(=O)[C@H]2[C@@H]1C(=O)N1CCCCCCC1)C(=O)OC	2.97
COCCOC(=O)N1C(=O)[C@@]2(c3ccccc31)[C@H](c1ccc(O)cc1)N1[C@H](c3ccccc3)[C@H](c3ccccc3)OC(=O)[C@H]1[C@@H]2C(=O)N1CCCCCCC1	3.03
COc1ccc(C(O)C2C=CC3C(=O)N(c4ccccc4)C(=O)C3N2Nc2ccc([N+](=O)[O-])cc2)c2ccccc12 (stereo not given)	1.86
O=C1c2ccccc2[C@@]2(Cc3ccccc3N(Cc3ccccc3)C2=O)[C@H](c2ccc(CO)cc2)N1Cc1ccccc1Cl	-0.463
O=C1[C@@H]2[C@@H](CC(COc3ccccc3)=C([C@H](O)CCc3ccccc3)[C@@H]2CO)C(=O)N1Cc1ccccc1	0.541
COCCOC(=O)N1C(=O)[C@@]2(c3cc(C#CCC(C(=O)OC)C(=O)OC)ccc31)[C@H](C(N)=O)[C@H]1C(=O)O[C@H](c3ccccc3)[C@H](c3ccccc3)N1[C@@H]2c1ccc(O)cc1	-0.0413
CN(C)CCCNC(=O)[C@@]1(C)c2ccccc2C(=O)N(Cc2ccc(OC(F)(F)F)cc2)[C@H]1c1ccc(CO)cc1	-1.04
CCCC=C(CCC)[C@@H](NC(=O)OCC(C)C)c1ccc(C(=O)OC)cc1	0.153
COc1ccc(CCNC(=O)[C@@H]2c3ccccc3C(=O)N(Cc3ccccc3OC)[C@H]2c2ccc(CO)cc2)cc1	0.628
CCCC#C[Si](O[C@H](CC)c1cn(Cc2ccccc2)nn1)(C(C)C)C(C)C	1.72
[N-]=[N+]=NCc1ccccc1[C@@H]1OC(c2ccc(OCCCO)cc2)=N[C@]1(Cc1ccccc1N=[N+]=[N-])C(=O)O	0.488
CN(C)CCCNC(=O)[C@@H]1c2ccccc2C(=O)N(Cc2ccccc2C(F)(F)F)[C@H]1c1ccc(CO)cc1	-0.734
C=CCNC(=O)[C@H]1[C@@H]2C(=O)O[C@@H](c3ccccc3)[C@@H](c3ccccc3)N2[C@@H](c2ccc(OCCO)cc2)[C@]12C(=O)Nc1ccccc12	0.917
O=C1O[C@@H](c2ccccc2)[C@@H](c2ccccc2)N2[C@@H](c3ccccc3OCCO)[C@]3(C(=O)Nc4ccc(C#CCCO)cc43)[C@@H](C(=O)NC[C@H](O)c3ccccc3)[C@H]12	1.63
C[C@]1(C(=O)O)c2ccccc2C(=O)N(Cc2cc(F)cc(C(F)(F)F)c2)[C@H]1c1ccc(CO)cc1	0.0949
